The structures appear in SMILES notation. Among all 320,000 compounds or so, about 22,000 (6.9%) were called active. Where a call stands in place of a potency, no number is given. Roughly 27% stayed inconclusive and do not appear here. Only a selection was taken, and actives are over-represented in it overall. Values without a mark were called inactive. Calls follow the shape of the dose curve; as a rule, active = well fitted inhibition curve with a large enough effect; inconclusive = small, poorly fitted or top-dose-only effect, or another doubt; inactive = no such curve, though single readings can be large or run the other way.
Potency is read from the fitted curve at half-maximal effect.

A short description of the assay: Primary qHTS for delayed death inhibitors of the malarial parasite plastid, 96 hour incubation. The following applies: P. falciparum luciferase reporter growth; series mostly up to 28.7 µM. The gist of the method:
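Infected RBCs, 2% Hct / 0.05% parasitemia final; luciferase-reporter P. falciparum; cpd 96 h, 37 C, 5% CO2; luciferase detection reagent; luminescence.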
(In general: Quantitative high-throughput screening tests each substance at several concentrations.)
For `CCN1c2nc3c(C)cccn3c(=O)c2CC2(C(=O)N(C)C(=O)N(C)C2=O)C1C` (stereo not drawn), the Potency was 3.29 µM (active).

Consider `CN1CCN(C(=O)c2ccccc2NC(=O)COc2ccccc2Cl)CC1`, for which the Potency result is “inactive”.

For `Cc1cc(C)n(CCC(=O)N2CCN(S(=O)(=O)c3ccc(C)c(C)c3)CC2)n1`, the Potency entry is “inactive”.

As to `CCN(CC(=O)Nc1ccc(S(=O)(=O)N2CCCC2)cc1)CC(=O)Nc1cccc(OC)c1`, the Potency entry is “inactive”.

Turning to `COc1cc2ccccc2cc1C(=O)Nc1ccc(N2CCOCC2)cc1`, the Potency entry is “inactive”.

Consider `CC(=O)c1c(N2CCOCC2)nc(=S)n(-c2cc(C)ccc2C)c1C`, for which the Potency result was “inactive”.

As for `Cc1cc(=O)n2nc(N3CCCC3C(=O)NCCCN3CC(C)CC(C)C3)sc2n1` (stereo not drawn), the Potency entry was “inactive”.

Regarding `CN(C(=O)COC(=O)Cn1cnc2c1c(=O)n(C)c(=O)n2C)C1(C#N)CCCCC1`, the Potency entry is “inactive”.

Consider `c1ccc(COc2nsnc2N2CCOCC2)cc1`, for which the Potency entry was “inactive”.

With `CCCOc1ccc(N/C=C/C(=O)C(C)(C)C)cc1`, the Potency result was “inactive”.

In the case of `COCCn1c(C)cc(C(=O)COC(=O)CNC(=O)c2ccco2)c1C`, the Potency result was “inactive”.

As to `CCOC(=O)C1=C(c2ccccc2)NC(=S)NC1c1ccc(Cl)cc1` (stereo not drawn), the Potency entry is “inactive”.

Regarding `O=C1N=C(N2CCCC2)S/C1=C\c1cccc(Br)c1`, the Potency result was “inactive”.

With `CN(C(=O)c1cccc(OC2CCN(S(=O)(=O)N(C)C)CC2)c1)C1CCOC1` (stereo not drawn), the Potency result was “inactive”.

Consider `O=C(Cn1nc(C(=O)O)c2ccccc2c1=O)Nc1ccc(F)cc1`, for which the Potency entry is “inactive”.

For `CCOc1cc(N2CCOCC2)c(OCC)cc1NC(=O)COc1cccc(Cl)c1`, the Potency entry was “inactive”.

`C[C@@H](O)c1nc2ccccc2n1N`: the Potency result was “inactive”.

With `CCOC(=O)c1ccccc1NC(=O)COC(=O)C(Cc1c[nH]c2ccccc12)NC(C)=O` (stereo not drawn), the Potency result was “inactive”.

Regarding `Cc1ccc(C)c(S(=O)(=O)Nc2cc(C)on2)c1`, the Potency result is “inactive”.

As to `CCOC(=O)c1c(C)[nH]c2c1-c1ccccc1C(=O)C2=O`, the Potency was 1.47 µM (active).

In the case of `CC(=O)Nc1nc2ccccc2n1Cc1ccc(C)cc1`, the Potency entry is “inactive”.

Take `COc1ccc(-n2nnnc2SCC(=O)Nc2ccccc2)cc1`: the Potency result was “inactive”.

As to `CCOCCCN(C(=O)Cn1nnc(-c2ccc(OC)c(OC)c2)n1)C(CC)C(=O)NC1CCCC1` (stereo not drawn), the Potency result is “inactive”.

For the compound `CC(=O)Nc1ccc(Nc2c3ccccc3nc3ccccc23)cc1`, the Potency entry is “inactive”.

Consider `Cc1ccc(S(=O)(=O)N2CCC3(CC2)OCCO3)c(C)c1`, for which the Potency entry is “inactive”.

For the compound `Cc1cccc([C@H](C)c2cnc[nH]2)c1C`, the Potency is 4.26 µM (active).

As to `Cc1cccc(NC(=O)Nc2nnc(-c3ccccc3)o2)c1`, the Potency result was “inactive”.

Regarding `Cc1nc(C(=O)N2CCCC(C(=O)c3ccc(Cl)cc3)C2)cs1` (stereo not drawn), the Potency result was “inactive”.

As to `Cc1ccc(S(=O)(=O)NCC2CCC(C(=O)N3CCOCC3)CC2)cc1` (stereo not drawn), the Potency result was “inactive”.

Regarding `Cc1c(CCC(=O)O)c(=O)oc2c(C)c(OCc3ccccc3Cl)ccc12`, the Potency entry is “inactive”.

Consider `c1ccc2c(c1)C(=NC1CCCCC1)NC2=NC1CCCCC1`, for which the Potency is 2.94 µM (active).

For the compound `COc1ccc(C2=NS(=O)(=O)N(C)C(C(=O)N(C)Cc3ccccc3)=C2)cc1`, the Potency entry was “inactive”.

Take `COc1ccccc1C1/C(=C(/O)c2ccc(C)cc2)C(=O)C(=O)N1Cc1ccco1` (stereo not drawn): the Potency entry is “inactive”.

In the case of `COc1cccc(N2CC(NS(=O)(=O)c3ccc(Cl)cc3)CC2=O)c1` (stereo not drawn), the Potency result is “inactive”.

On to `CC1CC(C)CN(C(=O)COC(=O)c2ccc3ncsc3c2)C1` (stereo not drawn), for which the Potency entry was “inactive”.

Take `COc1ccccc1OC(=O)c1ccc(C)c(S(=O)(=O)N2CCOCC2)c1`: the Potency entry was “inactive”.

Regarding `CCC(C(=O)NC1CCCCC1)N(C(=O)c1snc(C(N)=O)c1N)c1ccc(OC)cc1OC` (stereo not drawn), the Potency result is “inactive”.

Turning to `CS(=O)(=O)N1CCN(c2ccc(C(=O)NC3C4CC5CC(C4)CC3C5)cc2[N+](=O)[O-])CC1` (stereo not drawn), the Potency was 9.28 µM (active).

In the case of `CC(=O)N(CC1CCCO1)C1(C(=O)NC2CCCC2)CCCCC1` (stereo not drawn), the Potency is 10.4 µM (active).

Turning to `CN(CCC(=O)Nc1cc(S(=O)(=O)N(C)C)ccc1Cl)CC(=O)Nc1ccc(F)cc1`, the Potency entry is “inactive”.

Regarding `CC(=O)Nc1ccc(NC(=O)CC2CCCC2)cc1`, the Potency result was “inactive”.

As for `C=CCn1c(=O)c(C(=O)Nc2ncccc2O)c(O)c2ccccc21`, the Potency result was “inactive”.

For the compound `O=S(=O)(NCCc1ccccn1)c1cc(Cl)cc(Cl)c1O`, the Potency result is “inactive”.

Take `COc1ccc(S(=O)(=O)N2CCOCC2)cc1NC(=O)CSc1cc(C)ccc1C`: the Potency was 7.38 µM (active).

`Cc1cc(NC(=O)c2ccco2)c(=O)n(Cc2c(F)cccc2Cl)c1`: the Potency entry was “inactive”.

Regarding `Cc1cccc(C)c1NC(=O)CCCSc1nnc(-c2ccco2)n1-c1ccccc1`, the Potency result is “inactive”.

With `COc1ccc(F)c(-c2nc(CN3CCC(c4ccccc4)CC3)c(C)o2)c1`, the Potency result is “inactive”.

For `CC(=O)NCC(O)c1ccc([N+](=O)[O-])cc1` (stereo not drawn), the Potency entry is “inactive”.

As for `Cc1ccc(NC(=O)c2nc[nH]c2C(=O)N[C@@H](CCCCNC(=O)OC(C)(C)C)C(=O)OC(C)(C)C)cc1`, the Potency is 11.7 µM (active).

Consider `CCn1nc(C)cc1C(=O)N1CCCC(C(=O)c2cccc(OC)c2)C1` (stereo not drawn), for which the Potency result is “inactive”.

Take `N#CC1=C(N)OC2=C(C(=O)CCC2)C1C1CC=CCC1` (stereo not drawn): the Potency entry is “inactive”.

For `O=C(Nn1cnc2ccccc2c1=O)c1ccc(F)cc1Cl`, the Potency was 11.7 µM (active).

In the case of `COc1ccc(Cl)cc1NC(=O)CNc1ccccc1F`, the Potency result is “inactive”.

Turning to `CCn1c(SCC(=O)N/N=C/c2ccccc2OCC(=O)O)nnc1-c1ccc(C(C)(C)C)cc1`, the Potency result was “inactive”.

Consider `CN(C(=O)CSc1nnc(-c2ccc3c(c2)OCO3)o1)C1CCS(=O)(=O)C1` (stereo not drawn), for which the Potency result is “inactive”.

As for `CC/C=C/C(=O)N1CC2(CC(c3cccc(NC(=O)CC)c3)=NO2)C[C@H]1C(N)=O` (stereo partly drawn), the Potency result is “inactive”.

Consider `CC(CN1CCCCC1)c1ccccc1` (stereo not drawn), for which the Potency entry was “inactive”.

On to `O=C(CSc1nc2ccccc2[nH]1)Nc1nc(-c2ccccc2)c(-c2ccccc2)o1`, for which the Potency was 13.1 µM (active).

On to `O=C(O)c1cc(S(=O)(=O)N(Cc2ccccc2)c2cccc(C(F)(F)F)c2)ccc1Cl`, for which the Potency entry is “inactive”.

Take `C=CCn1c(SCC(=O)NC(=O)Cc2ccccc2)nc2ccccc2c1=O`: the Potency result is “inactive”.

Regarding `Cc1cccc(NC(=O)c2nc[nH]c2C(=O)NCC(=O)OCc2ccccc2)c1`, the Potency result was “inactive”.

For the compound `COc1ccc(C2OC(=O)CC2C(=O)NC(C)C)cc1` (stereo not drawn), the Potency was 0.586 µM (active).

Take `Cc1cccc([C@@H]2[C@@H]3C(=O)N(Cc4ccccc4)C(=O)[C@@H]3[C@]3(Cc4ccc(Cl)cc4)C(=O)N(c4cccc(Cl)c4)C(=O)N23)c1`: the Potency entry was “inactive”.

For `Cc1cc(OCCN2CCCC2)ccc1C(C)C`, the Potency result is “inactive”.

With `O=C(c1cccnc1)N1CCN(S(=O)(=O)c2cccs2)CC1`, the Potency result was “inactive”.

Consider `O=c1o[nH]c(-c2ccccc2)c1N=Nc1c(F)cccc1Cl`, for which the Potency result was “inactive”.

Turning to `O=C(Oc1ccc(F)cc1)N1CCOCC1`, the Potency result was “inactive”.

`CC(=O)Nc1ccc(/C=N/Nc2ccc(C(=O)c3c(C)cc4ccccn34)cc2[N+](=O)[O-])cc1`: the Potency entry is “inactive”.

Regarding `O=C(N/C(=C/c1ccc(Cl)cc1)C(=O)N1CCCCC1)c1ccco1`, the Potency result was “inactive”.

Turning to `CN(C)CCn1c2c(c(SCC(=O)NCc3ccccc3)nc1=O)CCC2`, the Potency result is “inactive”.

As to `Cn1ccc(=NC=C(C#N)C#N)c2ccccc21`, the Potency result is “inactive”.

Consider `Cc1cccc(OCC(=O)NC(=S)Nc2ccccc2N2CCOCC2)c1`, for which the Potency entry was “inactive”.

Consider `CC(NC(=O)C1CCCN(S(=O)(=O)c2ccc(-n3cnnn3)cc2)C1)c1ccc(F)cc1` (stereo not drawn), for which the Potency entry is “inactive”.

For `CCOC(=O)CN(C)S(=O)(=O)c1ccc(-c2cc(C(=O)OC)sc2C(F)(F)F)cc1`, the Potency result is “inactive”.

For `O=C1CC2(CCN(C(=O)COc3ccc(F)cc3)CC2)Oc2ccccc21`, the Potency result is “inactive”.

Take `COCCCN1C(=O)c2ccc(C(=O)Nc3ccc(OC)cc3OC)cc2C1=O`: the activity change, negative = inhibition is 25.7% [at 5.75 µM].

For `O=C(OCC(=O)N1CCc2ccccc21)C1CCCN1S(=O)(=O)c1ccc(Cl)cc1` (stereo not drawn), the Potency entry was “inactive”.

With `Cc1ccc(O)c(/C=N/NC(=O)COc2ccc3c(C)cc(=O)oc3c2)c1`, the Potency is 10.4 µM (active).

For the compound `CCN(CC)CCN(C(=O)c1cccc([N+](=O)[O-])c1)c1nc2ccc(OC)cc2s1`, the Potency entry is “inactive”.

For `COC(=O)c1ccc(CSc2nnc(NC(C)C)s2)cc1`, the Potency result is “inactive”.

Consider `O=C(COc1ccc(S(=O)(=O)N2CCOCC2)cc1Cl)N1CCOCC1`, for which the Potency entry was “inactive”.

In the case of `CC(=O)N1c2ccc(S(=O)(=O)N3CCC(C(=O)NC4CCCCC4C)CC3)cc2CC1C` (stereo not drawn), the Potency result was “inactive”.

Consider `Cc1ccc(SCCSc2ncccn2)cc1`, for which the Potency entry is “inactive”.

Turning to `COc1ccc(CN2C(=O)CN=C2Nc2ccc(C)cc2C)cc1`, the Potency result is “inactive”.

With `Cc1ccc(NC(=O)CCC(=O)c2ccc(Br)cc2)cc1`, the Potency result was “inactive”.

For `CNS(=O)(=O)c1ccc(NC(=O)Nc2ccc3c(c2)OCO3)cc1`, the Potency result is “inactive”.

Consider `CCC1CCCCN1C(=S)Nc1ccc(C(C)=O)cc1` (stereo not drawn), for which the Potency result was “inactive”.

As to `C=CCn1c(SCn2nnc3ccccc3c2=O)nnc1-c1ccc(Cl)cc1`, the Potency is 11.7 µM (active).

`C=CCSc1nc2c(c(=O)[nH]c(=O)n2C)n1Cc1ccccc1`: the Potency result is “inactive”.

Turning to `C/C=C/c1ccc(OCCCCN2CCC(C)CC2)c(OC)c1`, the Potency is 5.22 µM (active).

For `CCN(CC)Cc1c(C(=O)N/N=C/c2cccc(OCc3ccc(F)cc3)c2)nnn1-c1nonc1N`, the Potency entry was “inactive”.

Consider `CCC1(C)Cc2c(sc3nc(SC)[nH]c(=O)c23)CO1` (stereo not drawn), for which the Potency was 9.28 µM (active).

Consider `CCN(CC)CCn1c2c(c(SCC(=O)Nc3nc4ccccc4s3)nc1=O)CCCC2`, for which the Potency was 11.7 µM (active).

For `COc1ccc(N2CCN(CCNC(=O)Nc3cc(Cl)ccc3Cl)CC2)cc1`, the Potency was 5.22 µM (active).

Take `COc1cccc(CNS(=O)(=O)c2ccc3c(c2)N(C(C)=O)CCS3)c1`: the Potency entry was “inactive”.

For `COC(=O)C1CCCCN1C(=O)c1ccc(OC2CCN(C(C)=O)CC2)c(OC)c1` (stereo not drawn), the Potency is 11.7 µM (active).

Turning to `C=CCc1cc(C)ccc1OCCCn1ccnc1`, the Potency was 11.7 µM (active).

With `CCOc1ccc(NC(=O)c2ccc(NC(=O)CN3C(=O)C(=O)N(CC(C)C)C3=O)cc2)cc1`, the Potency entry was “inactive”.

With `CC(=O)Nc1cccc(C(=O)OCC(=O)c2ccc3c(c2)OCO3)c1`, the Potency entry was “inactive”.

For `Cc1cccn2c(=O)c3cc(C(=O)NCCN4CCOCC4)c(=N)n(Cc4cccnc4)c3nc12`, the Potency was 7.38 µM (active).

In the case of `CC(=O)OCC(COC(C)=O)OC(C)=O`, the Potency result is “inactive”.

Consider `COc1ccccc1CNC(=O)Cn1cc2c(n1)CCCC2`, for which the Potency entry was “inactive”.

For `CCOc1cccc2cc(C(=O)OCC(=O)Nc3c(C)cccc3CC)c(=O)oc12`, the Potency entry was “inactive”.

(Values after PubChem BioAssay AID504834 (National Center for Advancing Translational Sciences (NCATS), 2011).)
